Tb PYK inh – blocks Trypanosoma brucei pyruvate kinase; Q57TT1; TbPYK enzyme, Kinase-Glo Plus ATP luminescence, 45 min; Potency, µM (series often up to 76.8 µM), actives largely listed as inhibitors; 410,000 compounds, 0.12% hits; active = well fitted curve in the direction sought with a large enough effect; an effect the other way counts as inactive or inconclusive; also: nearly all actives have a fitted effect of over 50% in size
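Assay buffer: 50 mM TEA pH 7.2, 100 mM KCl, 10 mM MgCl2, 0.05% BSA, 0.01% Tween-20. Pyruvate kinase from T. brucei plus substrate met compound, then ADP (130 uM final). Luminescence was read post 45 min RT.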
CHX counter – counter-screen for Shiga toxin inhibitors: cycloheximide protein synthesis inhibition. cell reporter, cycloheximide protein synthesis inhibition counterscreen. max response, %. 300,000 compounds, 12% hits. AID 2314; in the data active = max response mostly above about 13%, no sharp cut-off; inactive = mostly below about 14%; also: read at 38.3 µM for the half of the compounds with a filed dose
NS1 function inh – influenza NS1 inhibition; AID 2326; Potency, µM (doses to about 46.1 µM); 270,000 compounds, 0.4% hits; also: actives are rising curves; nearly all actives have a fitted effect of over 50% in size
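Compounds were scored for reversing the slow growth caused by influenza A NS1 in S. cerevisiae, measured by optical density at 600 nm. Assay medium contained 2% galactose at pH 6.0; NS1-free yeast of the same strain were the positive control.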
Shiga inhibitor – Shiga toxin inhibition; Vero cells, Shiga toxin protein synthesis inhibition reporter; inhibition, % at 38.7 µM; 290,000 compounds, 9.2% hits; AID 2315; in the data active = inhibition mostly above about 28%, no sharp cut-off; inactive = mostly below about 43%
LmPK inhibitor – inhibitors of Leishmania mexicana pyruvate kinase | 290,000 compounds, 0.37% hits | Q27686 | purified LmPK, Kinase-Glo ATP luminescence, 1 h | Potency, µM (highest dose often 57.5 µM), actives largely listed as inhibitors; active = well fitted curve in the direction sought with a large enough effect; an effect the other way counts as inactive or inconclusive
Target sequence (Q27686 whole entry, looked up): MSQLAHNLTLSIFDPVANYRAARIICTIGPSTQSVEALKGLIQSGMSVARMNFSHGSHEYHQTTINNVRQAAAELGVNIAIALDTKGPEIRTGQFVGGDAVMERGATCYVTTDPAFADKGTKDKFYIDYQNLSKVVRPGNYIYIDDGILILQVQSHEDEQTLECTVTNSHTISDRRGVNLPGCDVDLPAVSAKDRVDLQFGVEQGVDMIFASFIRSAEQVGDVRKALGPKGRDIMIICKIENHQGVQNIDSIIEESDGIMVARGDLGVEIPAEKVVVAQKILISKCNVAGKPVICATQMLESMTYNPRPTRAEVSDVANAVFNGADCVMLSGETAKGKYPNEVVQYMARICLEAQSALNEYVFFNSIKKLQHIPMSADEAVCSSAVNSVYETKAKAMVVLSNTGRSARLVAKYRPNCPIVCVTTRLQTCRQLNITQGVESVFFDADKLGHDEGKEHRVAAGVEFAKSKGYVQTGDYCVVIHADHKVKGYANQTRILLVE
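Kinase-Glo luminescence read after 1 h RT reaction of 0.1 nM LmPK with 0.5 mM PEP and 0.1 mM ADP. Activity scaled between uninhibited and enzyme-free controls.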
SARS PLpro yeast – blocks SARS-CoV papain-like protease in a yeast assay; S. cerevisiae expressing SARS-CoV PLpro, growth rescue; Potency, µM (series often up to 32.9 µM), usual class: activators; 330,000 compounds, 0.19% hits; also: nearly all actives have a fitted effect of over 55% in size
A number is an active result; 0 = inactive; ? = inconclusive; - = not tested or not shown; + = active, no number. Only a selection was taken, and hits are over-represented in it overall. Unless noted, calls follow the shape of the full dose curve.

SMILES	Tb PYK inh	CHX counter	NS1 function inh	Shiga inhibitor	LmPK inhibitor	SARS PLpro yeast
Cc1ccc(C2c3c(-c4ccccc4O)n[nH]c3C(=O)N2CCCO)cc1 (centres undefined)	0	-	-	-	-	-
CNCc1ccc(OCc2ccccc2)c(OC)c1	0	28	0	0	0	0
CN(c1ccc(O)cc1)S(=O)(=O)c1ccc2ccccc2c1	0	24.1	0	77.1	0	0
COc1ccc(-n2ccnc(NCc3cccs3)c2=O)cc1	0	-	-	-	-	-
Cn1c(/C=N/O)nc2ccccc21	0	0	0	0	0	0
O=c1c2ccccc2sn1-c1ccc(S(=O)(=O)N2CCCC2)cc1	6.31µM	0	0	0	0	0
Cc1ccc(NC(=O)N2CCCCCC2)cc1	0	35.8	0	83.7	0	0
CCOc1ccc2oc(C(=O)OCC(=O)N3C(C)CCCC3C)c(C)c2c1 (centres undefined)	0	-	-	-	-	0
c1cc(-c2noc(CC3CCCCC3)n2)ccn1	0	0	0	122.3	0	0
COc1ccc(NC(C)=O)cc1NC(C)C(=O)Nc1ccc(S(=O)(=O)N2CCCCC2)cc1 (centres undefined)	0	-	-	-	-	0
COCCCNC(=O)c1ccc(OC)c(OC2CCN(C(C)C)CC2)c1	0	0	0	0	0	0
Nc1nc2c(-c3ccc(Br)cc3)nnn2c2ccccc12	0	49	0	96	0	0
C=CCNC(=O)C(=O)NN=C1CCN(C)CC1	0	0	0	0	0	0
CCC(O)(CC)C(=O)N=Nc1c(O)[nH]c2ccccc12	0	0	-	0	0	0
Cc1cccc(NC(=S)NC(=O)c2cccs2)n1	0	24	0	115	0	0
O=C1C(Cl)=C(NCCCO)C(=O)c2ccccc21	0	13.8	0	0	0	0
CC(C)c1ccc(NC(=O)C(c2ccccc2)N2CC(=O)Nc3ccccc32)cc1 (centres undefined)	0	33	0	+	0	0
O=C(NNC(=O)C1CC=CCC1)c1cccc(Br)c1 (centres undefined)	0	-	-	-	-	-
O=C1c2ccccc2C(=O)N1CSc1nnc(Nc2ccccc2F)s1	0	22	0	0	0	0
COCCn1c(C)cc(C2=NNC(=Nc3ccccc3F)SC2)c1C	?	95	0	104	0	0
CC(=O)Oc1ccccc1-n1c(C)nc(=O)c(-c2ccccc2)c1C	0	0	0	0	0	0
COCCNC(=O)c1cc(-c2cccs2)on1	0	34	0	101	0	0
COc1ccc(C(=O)Nc2nc3ccccc3[nH]2)cc1OC	0	42	0	86	0	0
O=C(CCCn1c(=O)c2cccn2c2ccc(F)cc21)NCc1ccc(Cl)cc1	0	-	-	-	-	-
COc1cccc(CNC(=O)CCCCCn2c(=O)[nH]c3cc(OC)c(OC)cc3c2=O)c1	0	-	-	-	-	-
SMILES	Tb PYK inh	CHX counter	NS1 function inh	Shiga inhibitor	LmPK inhibitor	SARS PLpro yeast
CN(CCN1CCc2ccccc2C1)Cc1nc(-c2ccc3c(c2)OCO3)no1	0	0	0	0	0	0
CC(C)CCOC(=O)/C(=C/c1ccco1)NC(=O)/C=C/c1ccccc1	-	20	0	0	0	0
COc1ccc(Cn2ccnc2SCC(=O)NCc2ccccc2)cc1	0	-	-	-	-	-
CC/C(=N/NC(=O)c1ccccc1)c1ccc(OCCN2CCOCC2)cc1	0	70	0	80	0	0
Cc1ccc(NCC(=O)N=Nc2c(O)[nH]c3ccc([N+](=O)[O-])cc23)cc1	0	43	0	0	0	0
CCN(Cc1nc(-c2cccc(Cl)c2)no1)CC1CCCO1 (centres undefined)	0	13.2	0	0	0	0
COc1ccc(-c2cc(C(=O)NCC3CCCO3)c3cc(C)ccc3n2)cc1 (centres undefined)	0	18	0	0	0	0
Cc1cc(S(=O)(=O)NCCCN2CCOCC2)c(C)cc1Cl	0	0	0	0	0	0
O=C1OCCC/C1=C\c1ccc2c(c1)OCO2	0	0	0	0	0	0
COc1ccc(Nc2ncnc3c2c(C)c(C)n3CCO)cc1	0	48	0	72	0	0
CCN(C(=O)C1CCN(c2nc(-c3ccc(OC)cc3)no2)CC1)c1ccccc1	0	0	0	0	0	?
Cc1ccc2ccc(S(=O)(=O)NCc3ccccn3)cc2c1	0	0	0	38.8	0	0
CC(C)(O)C#Cc1ccc(CN2CCN(C3CCCCC3)C(CCO)C2)s1 (centres undefined)	0	0	0	0	0	0
CCOc1ccc(-n2nc3ccc(N)cc3n2)cc1	0	36	0	31	0	0
COc1cc(C(=O)NCCNC(=O)c2ccco2)cc(OC)c1OC	0	-	-	-	-	-
CCOC(=O)c1c(NC(=O)c2cc(=O)c3cc(C)ccc3o2)sc2c1CCCC2	0	-	-	-	-	-
COc1ccc(CNC(=S)Nc2cccc(C)c2)cc1	0	0	0	0	0	0
CCOC(=O)/C(=N\Nc1ccccc1[N+](=O)[O-])c1csc(N)n1	0	21.4	0	0	0	0
Cc1ccc(OCCC(=O)OCC(=O)Nc2ccccc2)cc1	0	0	0	0	0	0
O=C(NCc1ccccc1)c1nc(S(=O)(=O)Cc2ccccc2)ncc1Cl	0	27	0	0	0	0
Cn1nc(-c2ccccc2)cc1NC(=O)C1CCCCC1	0	41	0	0	0	0
CC(C)(C)c1ccc(C(=O)O/N=C(\N)Cc2cccs2)cc1	0	-	-	-	-	-
CCC(O)C1CCN(C(=O)c2cc(COc3ccc(F)cc3F)on2)CC1 (centres undefined)	0	0	0	0	0	0
CS(=O)(=O)c1cnc2c(S(=O)(=O)c3ccccc3)cnn2c1N	0	0	0	0	0	0
O=C1NC(=O)c2c1c(-c1ccccc1)cc1[nH]c3ccc(O)cc3c21	-	0	-	0	-	-
SMILES	Tb PYK inh	CHX counter	NS1 function inh	Shiga inhibitor	LmPK inhibitor	SARS PLpro yeast
COc1cc(C)ccc1OCCOCCOc1ccccc1[N+](=O)[O-]	0	21.6	0	0	0	?
Cc1ccc(OCC(=O)O/N=C(\N)Cc2ccc(Cl)cc2)cc1	?	0	0	0	0	0
Cc1noc(NS(=O)(=O)c2ccc(N/C=C\C(=O)c3ccc(Br)cc3)cc2)c1C	0	19	0	58	0	0
COc1ccc(Cn2c(CCC(=O)Nc3cc(OC)c(OC)c(OC)c3)nc3cccnc32)cc1	0	-	-	-	-	-
COc1cc(/C=N/NC(=O)c2ccccc2O)ccc1OC(=O)CC1SC(=O)NC1=O (centres undefined)	0	29.7	0	58.2	0	0
O=Nc1ccc(NOC(=O)c2ccccc2Br)cc1	0	85.0	0	127.4	?	0
Cc1ccc(CNC(=O)C2CCCN(c3nc4c(C)cc(C)cc4s3)C2)cc1 (centres undefined)	0	-	-	-	-	-
CC/C(=N\NC(=O)c1ccc2c(c1)OCO2)c1ccccc1	0	37.4	0	46.0	0	0
CC(=O)Nc1ccc2c(c1)nc(CCNC(=O)c1ccco1)n2C	0	0	0	0	0	0
COCCNC(=S)NNC(=O)CSCc1ccc(Cl)cc1Cl	?	0	0	42.6	0	0
CCC1CCCCN1C(=O)CCCOc1ccccc1 (centres undefined)	?	43.5	0	0	0	0
